Reference: publication PMC5540273 (PLoS ONE, 2017)

The compounds below were run on STK16. Conditions: concentration: 1 μM, replicates: in singlicate; n = 1.
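Further: KINOMEscan kinase panel screen.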

SMILES	%Inh
c1ccc(Oc2ccc(Nc3ccnc4cc(-c5ccc(CNCCN6CCOCC6)o5)ccc34)cc2)nc1 [GW567145]	2%
Cn1cc(-c2[nH]c3cc(NC(=O)[C@H](N)C4CCCCC4)cc4c3c2C=NNC4=O)cn1	66%
O=C(Nc1cccc(-c2nn3ccccc3c2-c2ccnc(Nc3cccc(F)c3)n2)c1)c1c(F)ccc(F)c1Cl [GSK357952]	0%
Cc1ccc(C)c(NC(=O)NC2CCN(c3ccnc(Nc4ccc(F)cc4)n3)C2)c1 (stereo not shown) [GSK1379720]	0%
O=C(Nc1n[nH]c2cc(-c3ccoc3)ccc12)C1CC1 [SB-738481]	21%
COc1cccc(C(=O)Nc2cccc(Oc3ccc4nc(NC(=O)C5CC5)cn4n3)c2)c1	0%
Cc1ccc(S(=O)(=O)Nc2ccc(Nc3nccc(Nc4cccc5[nH]ncc45)n3)cc2)cc1 [GSK581271]	43%
CN(C)Cc1ccc(-c2ccc3c(Nc4ccc(Oc5ccccn5)cc4)ccnc3c2)o1 [GW567148]	0%
Nc1ncc(-c2ccc3nccc(-c4ccncc4)c3c2)cc1S(=O)(=O)N1CCOCC1 [GSK1627798]	22%
CC(=O)Nc1nc2cnc(Nc3cc(NC(=O)c4cccc(C5(C#N)CC5)c4Cl)ccc3C)nc2s1	11%
Cl.Cl.NCC(NC(=O)c1cc(-c2ccccc2)c(-c2ccnc3[nH]ccc23)s1)c1ccccc1 (stereo not shown) [GSK1321561]	3%
COc1cccc(C2=C(Nc3ccc(Cl)c(C(=O)O)c3)C(=O)NC2=O)c1 [SB-390769]	8%
O=c1[nH]cc(-c2ccc(N3CCOCC3)cc2)c2sc(-c3cn[nH]c3)cc12 [GSK2276055]	35%
Cn1cc(-c2ccc3c(c2)CCN3C(=O)Cc2cccc(F)c2)c2c(N)ncnc21 [GSK2603358]	13%
CN1CCN(CCCNc2nccc(-c3c(-c4ccc(F)cc4)nn4cc(C(F)(F)F)ccc34)n2)CC1 [GW621581]	0%
Cc1ccc(C(=O)Nc2ccc(Nc3ccnc4cc(-c5nccs5)ccc34)cc2O)cc1.Cl [GW494702]	0%
CC(C)(C)c1ccc2nccc(Nc3cccc(O)c3)c2c1 [GW856795]	0%

SMILES	%Inh
Nc1n[nH]c2cnc(-c3ccccc3)cc12 [SB-642124]	45%
CCc1ccc(-c2ccc3c(c2)-c2c(cnn2C)S(=O)(=O)N3C)cc1	0%
O=C(Nc1n[nH]c2nc(-c3ccc(O)cc3)ccc12)C1CC1 [SB-710363]	73%
CC(=O)N1CCN(c2ccc(Nc3nccc(-c4sc(C(C)C)nc4-c4cccc(NS(=O)(=O)c5cccc(Cl)c5)c4)n3)cn2)CC1 [GSK1660437]	0%
c1ccc(-c2n[nH]cc2Nc2ccnc3ccccc23)nc1 [GW694077]	15%
Oc1cc(Nc2ccnc3cc(I)ccc23)ccc1F [GW552771]	0%
COc1ccc(Nc2nccc(N3CCC(NC(=O)Nc4cccc(OC)c4)C3)n2)cc1 (stereo not shown) [GSK1379742]	0%
COc1cc(Nc2nccc(-c3c(-c4cccc(NC(=O)c5c(F)cccc5F)c4)nn4ccccc34)n2)cc(OC)c1OC [GSK323521]	15%
c1ccc(-c2cnc3nccnn23)cc1 [AH20685]	0%
C[C@@H](Oc1cc(-n2cnc3cc(-c4ccnc(NCCS(C)(=O)=O)c4)ccc32)sc1C(N)=O)c1ccccc1Cl [GSK907232]	27%
COc1cc(Nc2ncc3c(C)nc(-c4cc5ccccc5[nH]4)n3n2)cc(OC)c1OC [GW869516]	86%
Cl.c1ccc(-c2ccc3c(Nc4ccc5[nH]ncc5c4)ccnc3c2)nc1 [GW440137]	30%
Cl.c1ccc(-c2ccc3c(Nc4ccc5[nH]ccc5c4)ccnc3c2)nc1 [GW440138]	0%
Cl.NC(=O)c1cccc(Nc2nccc(Nc3ccc(Oc4c(Cl)cccc4Cl)c(Cl)c3)n2)c1 [GW659009]	35%
O=C(Nc1ccccc1F)NC1CCN(c2ccnc(Nc3ccc(F)cc3)n2)CC1 [GSK1379800]	16%
COc1ccc(-c2coc3ccc(-c4nnc(SCc5ccc(OC)c(C(F)(F)F)c5)o4)cc23)cc1	17%
Clc1ccc(-c2nn3ncccc3c2-c2ccnc(Nc3ccc4c(c3)OCCO4)n2)cc1 [GW829116]	32%
